Inconclusive results are not listed. Where a call stands in place of a potency, no number is given. Activity calls are given as the source filed them. Unless noted, the call rests on the fitted dose curve; in most records, active means well fitted curve in the direction sought with a large enough effect; inconclusive means small, poorly fitted or top-dose-only effect, or another doubt; inactive means no such curve, though single readings can be large; an effect the other way counts as inactive or inconclusive.
Key:
[1] = qHTS assay for measurement of the activity of small molecule inhibitors on Zika virus induced Caspase-3 activity in human iPSC derived neural progenitor cells (hNPCs) (AID 1224857); further: nearly all actives have a fitted effect of over 65% in size
How it was run: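 Cells were plated at 350 per well and grown 16 to 20 hours. Compound pretreatment lasted one hour, after which ZIKV (2 FFU/cell) was added for 6 hours. Percent inhibition was normalized between uninfected and infected controls.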

[2] = qHTS assay for measurement of the activity of small molecule inhibitors on Zika virus induced Caspase-3 activity in human astrocytoma cells (AID 1224859)
How it was run: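 Percent inhibition of virus-induced caspase-3/7 signal is calculated against uninfected and ZIKV-infected control cells. Cells are SNB-19, infected at 2 FFU/cell for 6 h after 1 h compound exposure.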

[3] = qHTS assay to identify small molecule inhibitors of chordoma cells - UCH-1 (AID 1259355); further: nearly all actives have a fitted effect of over 55% in size
How it was run: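 Luminescent ATP read-out (CellTiter-Glo, 30min at room temperature) measured viability of UCH-1 cells exposed for 48hr to test drugs at 15 concentrations, co-dosed with a five-agent combination of auranofin, camptothecin, doxorubicin, rubitecan and topotecan.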

[4] = qHTS profiling for inhibitors of Plasmodium falciparum (3D7) proliferation (AID 743322; call rule not given here;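 further: infected erythrocytes exposed to compound for 72 h before lysis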); conditions: P. falciparum 3D7 proliferation; at 28.7 µM (top of the series) unless noted
How it was run: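 Erythrocytes infected with P. falciparum (0.3% parasitemia, 2.5% hematocrit) incubated with compounds 72 h at 37 C, 5% CO2. Lysis with saponin/Triton buffer containing SYBR Green I, overnight at room temperature in the dark; DNA fluorescence (485/535 nm) normalised to 0.29 uM artemisinin and DMSO.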

[5] = qHTS profiling for inhibitors of Plasmodium falciparum (DD2) proliferation (AID 743323; call rule not given here); conditions: lower = more inhibition; at 28.7 µM (top of the series) unless noted
How it was run: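 P. falciparum Dd2-infected erythrocytes (0.3% parasitemia, 2.5% hematocrit) exposed 72 h at 37 C, 5% CO2. Lysis with SYBR Green, overnight at room temperature, fluorescence 485/535 nm; normalized to 0.29 uM artemisinin and DMSO.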

[6] = qHTS profiling for inhibitors of Plasmodium falciparum (HB3) proliferation (AID 743324); conditions: Plasmodium falciparum HB3 blood-stage proliferation; at 28.7 µM (top of the series) unless noted
How it was run: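 P. falciparum HB3 grown in erythrocytes (0.3% parasitemia, 2.5% hematocrit final) with compound for 72 h at 37 C, 5% CO2. Parasite DNA detected by SYBR Green after saponin/triton lysis overnight; normalized to 0.29 uM artemisinin and DMSO.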

Compound: O=C(Oc1ccccc1C(=O)O)c1ccccc1O
- outcome [1]: inactive
- outcome [2]: inactive
- Potency [3]: inactive

Compound: CCN(CC)C(=O)Nc1ccc(OCC(O)CNC(C)(C)C)c(C(C)=O)c1 (stereo unspecified)
- outcome [1]: inactive
- outcome [2]: inactive
- Potency [3]: inactive

Compound: C#CCN(C)Cc1ccccc1
- outcome [1]: inactive
- outcome [2]: inactive
- Potency [3]: inactive

Compound: O=C(O)c1ccccn1
- outcome [1]: inactive
- outcome [2]: inactive
- Potency [3]: inactive

Compound: CCCCCCCCCCCCOS(=O)(=O)O
- outcome [1]: inactive
- outcome [2]: inactive
- Potency [3]: inactive

Compound: CCCCN(CCCC)CCCOC(=O)c1ccc(N)cc1
- outcome [1]: inactive
- outcome [2]: inactive
- Potency [3]: inactive

Compound: COc1ccc2cc1Oc1ccc(cc1)C[C@H]1c3c(cc4c(c3Oc3cc5c(cc3OC)CCN(C)[C@@H]5C2)OCO4)CCN1C
- outcome [1]: inactive
- outcome [2]: inactive
- activity, negative = inhibition [3]: -13.6% [at 1.88 µM] (inactive)

Compound: C[C@@H]1CN(c2c(F)c(F)c3c(=O)c(C(=O)O)cn(C4CC4)c3c2F)C[C@H](C)N1
- outcome [1]: inactive
- outcome [2]: inactive
- Potency [3]: inactive

Compound: CC(C)(C)C(=O)NCCCC(=O)O
- outcome [1]: inactive
- outcome [2]: inactive
- Potency [3]: inactive

Compound: CN1[C@@H]2CC(OC(=O)[C@H](CO)c3ccccc3)C[C@H]1[C@@H]1O[C@@H]12 (stereo partly specified)
- outcome [1]: inactive
- outcome [2]: inactive
- Potency [3]: inactive

Compound: CCN(CC)CCNC(=O)c1cc(Cl)c(N)cc1OC
- outcome [1]: inactive
- outcome [2]: inactive
- Potency [3]: inactive

Compound: CC1=C(CC(=O)O)c2cc(F)ccc2/C1=C\c1ccc(S(C)=O)cc1 (stereo unspecified)
- outcome [1]: inactive
- outcome [2]: inactive
- Potency [3]: inactive

Compound: COc1ccc(S(=O)(=O)Nc2nnc(CC(C)C)s2)cc1
- outcome [1]: inactive
- outcome [2]: inactive
- Potency [3]: inactive

Compound: CC(=O)CCC(=O)O
- outcome [1]: inactive
- outcome [2]: inactive
- Potency [3]: inactive

Compound: NC(=O)c1ncn([C@@H]2O[C@H](CO)[C@@H](O)[C@H]2O)c1N
- remaining parasite growth % (stronger effect = lower value) [4]: 104%
- activity, percent of control [5]: 121%
- outcome [1]: inactive
- outcome [2]: inactive
- Potency [3]: inactive

Compound: NC(=O)NC(=O)Cc1ccccc1
- outcome [1]: inactive
- outcome [2]: inactive
- Potency [3]: inactive

Compound: NCC(=O)CCC(=O)O
- outcome [1]: inactive
- outcome [2]: inactive
- Potency [3]: inactive

Compound: O=C(O)CN1C(=O)c2cccc3cccc(c23)C1=O
- outcome [1]: inactive
- outcome [2]: inactive
- Potency [3]: inactive

Compound: CCC(=O)c1ccc(O)cc1
- outcome [1]: inactive
- outcome [2]: inactive
- Potency [3]: inactive

Compound: Cc1cc(O)cc2c1O[C@](C)(CCC[C@H](C)CCC[C@H](C)CCCC(C)C)CC2
- outcome [1]: inactive
- outcome [2]: inactive
- Potency [3]: inactive

Compound: O=C1NS(=O)(=O)c2ccccc21
- outcome [1]: inactive
- outcome [2]: inactive
- Potency [3]: inactive

Compound: CS(=O)(=O)c1ccc([C@@H](O)[C@@H](CF)NC(=O)C(Cl)Cl)cc1
- outcome [1]: inactive
- outcome [2]: inactive
- Potency [3]: inactive

Compound: OC[C@H]1O[C@@H](O[C@@H]2[C@@H](CO)O[C@](O)(CO)[C@H]2O)[C@H](O)[C@@H](O)[C@H]1O
- outcome [1]: inactive
- outcome [2]: inactive
- Potency [3]: inactive

Compound: NS(=O)(=O)c1cc2c(cc1C(F)(F)F)NC(Cc1ccccc1)NS2(=O)=O (stereo unspecified)
- outcome [1]: inactive
- outcome [2]: inactive
- Potency [3]: inactive

Compound: CCCCN(CCCC)CC(O)c1cc(Cl)cc2c1-c1ccc(Cl)cc1/C2=C/c1ccc(Cl)cc1 (stereo unspecified)
- remaining parasite growth % (stronger effect = lower value) [4]: 0.77%
- activity, percent of control [5]: 1.35%
- remaining proliferation (% of control), lower = more inhibition [6]: 1.36%
- outcome [1]: inactive
- outcome [2]: inactive
- Potency [3]: inactive

Compound: Cc1ncc([N+](=O)[O-])n1CC(O)CCl (stereo unspecified)
- outcome [1]: inactive
- outcome [2]: inactive
- Potency [3]: inactive

Compound: O=C1NC(=O)[C@@]2(CCOc3ccc(F)cc32)N1
- outcome [1]: inactive
- outcome [2]: inactive
- Potency [3]: inactive

Compound: COc1cc2[nH]c(=O)[nH]c(=O)c2cc1OC
- outcome [1]: inactive
- outcome [2]: inactive
- Potency [3]: inactive

Compound: C[C@@H]1C[C@H]2[C@@H]3C[C@H](F)C4=CC(=O)C=C[C@]4(C)[C@@]3(F)[C@@H](O)C[C@]2(C)[C@@]1(O)C(=O)CO
- outcome [1]: inactive
- outcome [2]: inactive
- Potency [3]: inactive

Compound: COC(=O)C1=C(C)NC(C)=C(C(=O)OC)C1c1ccccc1[N+](=O)[O-]
- outcome [1]: inactive
- outcome [2]: inactive
- Potency [3]: inactive

Compound: CC(O)COc1ccccc1 (stereo unspecified)
- outcome [1]: inactive
- outcome [2]: inactive
- Potency [3]: inactive

Compound: O=c1cc[nH]c(=O)[nH]1
- outcome [1]: inactive
- outcome [2]: inactive
- Potency [3]: inactive
